Compound activity (PubChem)
Most compounds without a hit are left out; they make up all but 3.1% or so of the library.
pPAFAH inh: inhibitors of human plasma PAF acetylhydrolase (pPAFAH). inhibition, % at 3.39 µM. AID 463082. Q13093. recombinant pPAFAH, FP-rhodamine probe fluorescence polarization. 330,000 tested, 1.5% active;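 active = inhibition above the mean inhibition across the screen plus 3 SD, cut at about 25% in these data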;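 note: inhibitors block binding of the rhodamine activity-based probe so polarization drops; 0% = enzyme with DMSO and 100% = wells lacking pPAFAH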
PAFAH1B3 inh: inhibitors of human PAFAH1B3 | Q15102 | 340,000 tested, 0.28% active | AID 492972 | recombinant PAFAH1B3, FP-rhodamine probe, fluorescence polarization | inhibition, % at 3.39 µM;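 active = inhibition above the screen-wide average of all tested compounds plus 3 SD, cut at about 25% in these data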;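 note: 0% = enzyme with DMSO only and 100% = wells lacking PAFAH1B3 protein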
Target sequence (Q15102 whole entry, looked up): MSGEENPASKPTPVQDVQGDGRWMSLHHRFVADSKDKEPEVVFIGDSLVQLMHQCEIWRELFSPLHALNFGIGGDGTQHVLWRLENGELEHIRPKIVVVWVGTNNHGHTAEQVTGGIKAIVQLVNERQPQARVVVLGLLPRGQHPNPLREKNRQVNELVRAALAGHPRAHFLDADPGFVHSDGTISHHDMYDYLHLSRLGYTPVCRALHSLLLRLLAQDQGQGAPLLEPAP
E coli Lon inh: inhibits E. coli Lon protease. P0A9M0. purified E. coli Lon protease, fluorescence polarization. inhibition, % at 7.94 µM. 360,000 tested, 0.42% active. AID 602123; in the data active = inhibition above about 13%, passing the limit was not always enough;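 note: 0% = enzyme with probe and DMSO and 100% = no enzyme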
PAFAH1B2 FP inh: blocks human PAF acetylhydrolase 1b catalytic subunit 2; recombinant PAFAH1B2, FP-rhodamine activity probe, fluorescence polarization; inhibition, % at 3.39 µM; 340,000 tested, 1.2% active;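 active = inhibition above the mean of all tested compounds plus 3 SD, cut at about 24% in these data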;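 note: 0% = enzyme with DMSO and 100% = wells lacking PAFAH1B2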
Target sequence (P68402 whole entry, looked up): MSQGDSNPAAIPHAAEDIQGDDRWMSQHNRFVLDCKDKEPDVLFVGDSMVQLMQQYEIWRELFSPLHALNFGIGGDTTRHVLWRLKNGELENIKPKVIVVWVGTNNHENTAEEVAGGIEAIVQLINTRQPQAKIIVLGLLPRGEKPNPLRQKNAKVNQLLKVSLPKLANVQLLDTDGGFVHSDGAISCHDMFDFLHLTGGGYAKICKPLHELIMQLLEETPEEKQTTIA
Rin1-Abl PPI inh: human Rin1-Abl interaction inhibition | P00519+Q13671 | TR-FRET Rin1/Abl binding, biochemical | inhibition, % at 7.35 µM | 360,000 tested, 0.4% active; in the data active = inhibition above about 5%, passing the limit was not always enough
PAFAH2 inh: inhibitors of human PAFAH2; 340,000 tested, 0.99% active; inhibition, % at 3.39 µM; Q99487; recombinant PAFAH2, FP-rhodamine activity probe, fluorescence polarization;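 active = inhibition above the mean over all tested compounds plus 3 SD, cut at about 30% in these data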;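 note: inhibitors block probe labeling of enzyme so polarization drops; 0% = enzyme with DMSO and 100% = wells lacking PAFAH2 protein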
* marks the source's active call; other numbers are inactive results; · = no result shown.

SMILES	pPAFAH inh	PAFAH1B3 inh	E coli Lon inh	PAFAH1B2 FP inh	Rin1-Abl PPI inh	PAFAH2 inh
COc1ccccc1C(=O)ON=C1c2ccccc2-c2ccccc21	29.2*	4.0	9.4	1.1	0.4	57.0*
O=C(c1ccc(CS(=O)Cc2ccc(Cl)cc2)o1)N1CCN(c2cccc(Cl)c2)CC1 (stereo unspecified)	25.7*	-4.1	-0.2	3.9	1.6	5.9
Cc1ccc(CNC(=O)CCOc2ccc(C(C)(C)C)cc2)cc1	9.4	-0.4	8.6	29.8*	-1.2	-3.3
CCOC(=O)/C(C#N)=N/Nc1ccc(S(=O)(=O)N2CCc3ccccc32)cc1	14.7	10.0	-8.4	13.0	-3.8	-0.4
Cc1cc(=O)[nH]c(N/N=C/c2cc(C)n(CC(F)(F)F)c2C)n1	2.8	4.5	3.0	7.4	-0.6	0.4
Cc1ccc(S(=O)(=O)/N=C2/C=C(Sc3ncn[nH]3)C(=O)c3ccccc32)cc1	9.3	48.1*	6.4	50.8*	17.0*	75.1*
CC(C)(C)c1ccc(C(=O)N2CCCN(c3ccc([N+](=O)[O-])cn3)CC2)cc1	5.5	3.5	-9.1	11.5	1.3	2.9
Cc1[nH]n(-c2ccccc2)c(=O)c1C(C[N+](=O)[O-])c1ccccc1Cl (stereo unspecified)	1.5	6.4	4.3	1.3	2.5	4.8
CC(C)(C)c1ccc(C2=CC(c3ccccc3)n3ncnc3N2)cc1 (stereo unspecified)	26.1*	8.8	0.2	58.1*	0.5	13.3
CC1CCN(C(=S)Nc2ccc3nc4n(c(=O)c3c2)CCCCC4)CC1	6.5	6.0	-4.2	24.3*	-2.2	-6.3
CC1(OC(=O)CCc2ccccc2)C(=O)C=C2C=C(c3ccc(C#N)cc3)N(Cc3ccco3)C=C2C1=O (stereo unspecified)	32.6*	-6.3	-0.3	4.2	0.2	-3.0
CCC(C)(C)NC(=O)C(c1ccc(C)o1)N(Cc1ccc2c(c1)OCO2)C(=O)c1snc(C(N)=O)c1N (stereo unspecified)	-2.1	8.6	-9.0	0.2	0.8	2.3
CN(CCOc1ccc(Cl)cc1)C(=O)c1cc(-c2ccco2)nc2ccccc12	25.6*	2.2	-15.7	10.6	-2.2	6.5
Cc1ccc(S(=O)(=O)N2[C@@H](c3ccc(Cl)cc3)C(C(=O)O)=CC[C@H]2c2ccc(Cl)c(Cl)c2)cc1	10.0	-1.9	-8.8	90.3*	-1.2	7.4
COc1ccc(C(O)c2ncc(-c3cccc(C(F)(F)F)c3)[nH]2)cc1 (stereo unspecified)	·	·	3.4	·	-1.7	·
O=C(CC1S/C(=N\S(=O)(=O)c2ccccc2)N(c2ccccc2)C1=O)Nc1ccc(F)cc1 (stereo unspecified)	-0.2	0.0	2.4	6.9	-0.1	-1.2
CCCc1ccc(Oc2cc(Cl)nc(N)n2)cc1	26.3*	10.2	-12.8	6.4	0.3	11.3
O=C(O)c1cc(N/N=C/c2ccc(-c3ccc(F)cc3)o2)ccc1Cl	31.3*	4.7	-2.2	4.9	-2.2	-0.4
CCCCCCCCCCNC(=O)CCn1[nH]c(=O)c2ccccc2c1=O	30.5*	8.1	-4.4	60.9*	4.7	22.3
Cc1cc(C(=O)Cn2nc(C(=O)O)c3ccccc3c2=O)c(C)n1-c1ccc(OC(F)F)cc1	-6.7	2.5	-0.2	1.4	-0.7	-14.4
COc1ccc(CCN(C)Cc2c(O)ccc3cc(Br)ccc23)cc1OC	10.9	9.3	-2.9	36.1*	-3.9	-1.8
CN1CCCC(C)(C(=O)Nc2ccc3scnc3c2)C1 (stereo unspecified)	·	·	1.2	·	-2.5	·
NC(=O)c1ccc(SCC(=O)OCC(=O)NCC2CCCCC2)c([N+](=O)[O-])c1	6.0	-0.8	5.7	6.4	1.6	1.1
CC(C(=O)Nc1ccc(O)cc1C(=O)O)N1C(=O)/C(=C\c2cccs2)SC1=S (stereo unspecified)	28.4*	7.9	0.1	8.5	-1.6	21.9
CC(=O)OCCn1c([N+](=O)[O-])cnc1C=[N+]([O-])C1CCCCC1	·	·	1.5	·	-2.9	·
SMILES	pPAFAH inh	PAFAH1B3 inh	E coli Lon inh	PAFAH1B2 FP inh	Rin1-Abl PPI inh	PAFAH2 inh
Cc1cccc(CNC(=O)c2sc(=O)n(Cc3ccc(S(C)(=O)=O)cc3)c2C)c1	·	·	0.6	·	6.5	·
O=C(NCCN1CCOCC1)C(=O)NCC1OCCN1S(=O)(=O)c1ccc(Cl)cc1 (stereo unspecified)	·	·	-1.1	·	-2.2	·
O=C1NC(c2cccs2)C(C(=O)c2ccccc2)C(O)(C(F)(F)F)N1 (stereo unspecified)	0.0	2.9	2.5	31.8*	-4.4	2.8
COc1ccc(CCNC(=O)Nc2ccc(F)cc2F)cc1OC	1.0	0.8	-4.4	4.6	1.8	4.4
N#Cc1c(N)nc2c3c(sc(=N)c2c1N)NC(=O)CC3c1c(F)cccc1Cl (stereo unspecified)	26.6*	1.6	-13.8	-16.8	-20.6	3.6
CC(OC(=O)C1=NNC(=O)CC1)C(=O)Nc1ncc(Cl)cc1Cl (stereo unspecified)	-1.5	-0.4	18.3	2.9	1.1	-6.8
COc1ccc(/C=C/C(=O)OCC(=O)N2CCCC2)c(OC)c1	5.0	-2.5	-4.5	0.8	-2.1	16.1
Cc1ccc(S(=O)(=O)NCC2(c3ccccc3)CCOCC2)cc1	-0.3	6.1	6.3	26.4*	-1.6	8.9
CCOC(=O)c1c(S(=O)(=O)N2CCCCC2C)c(C)n(C)c1C (stereo unspecified)	3.5	9.0	2.2	4.6	-1.3	6.4
O=C(O)c1ccc2c(c1)C1C=CCC1C(c1ccncc1)N2 (stereo unspecified)	25.4*	21.2	7.2	0.6	-2.4	-0.4
COc1ccc(N(CC(=O)NCc2ccc3c(c2)OCO3)S(=O)(=O)c2ccc(O)c(C(=O)O)c2)cc1	·	12.6	-7.8	5.4	3.6	6.2
CCCC[n+]1ccn(C2=C([O-])c3ccccc3C(=O)/C2=N\S(=O)(=O)c2ccc(Br)cc2)c1	2.7	17.9	4.4	7.3	0.2	1.2
COCCN1C(=O)C(=O)/C(=C(/O)c2ccc(C)cc2)C1c1ccccn1 (stereo unspecified)	7.4	10.1	4.8	-0.1	-1.2	6.7
CCC(C)[C@H]1CN=C(N)N1CCc1cccc(F)c1 (stereo partly specified)	-1.4	7.8	-10.6	4.2	1.1	5.5
N#C/C(=N\Nc1ccc(S(=O)(=O)N2CCc3ccccc32)cc1)C(N)=S	24.4	13.6	-4.0	26.1*	-1.0	24.2
Cc1ccccc1N=Cc1cc2c(cc1[N+](=O)[O-])OCO2	22.4	5.4	-1.1	2.3	0.7	7.1
COC(=O)C1=CN(C(C)c2ccccc2)C=C(C(=O)OC)C1c1cc(OC)c(OC)c(OC)c1 (stereo unspecified)	-3.5	12.1	8.1	27.5*	0.5	4.0
Cc1c(Cc2ccccc2)sc(/N=C/c2c(O)ccc3ccccc23)c1C(N)=O	32.1*	-10.1	-254.0	-20.9	-0.2	-37.3
COc1ccc(OC)c(Nc2nc(-c3sc(NC(=O)C(C)(C)C)nc3C)cs2)c1	30.5*	5.5	-1.4	3.4	4.0	15.0
